Most compounds without a hit are left out; they make up all but 7% or so of the library.
S2 tox – Viability Counterscreen for Primary qHTS for Inhibitors of ATXN expression; S2 cells (HEK-293 line with an ATXN2-luciferase reporter) viability, CellTiter-Fluor protease fluorescence, 24 h; Potency, µM (highest dose often 56.7 µM), usual class: cytotoxic; 400,000 compounds, 0.49% hits; AID 651635, 2014; note: potency is the fitted concentration of half-maximal effect; nearly all actives have a fitted effect of over 40% in size
ATXN2 expr inh – Primary qHTS for Inhibitors of ATXN expression; HEK-293 ATXN2-luciferase reporter, luminescence, 24 h; Potency, µM (series often up to 57 µM), for the others: at the top dose activity change, negative = inhibition, hits mostly inhibitors; 360,000 compounds, 0.72% hits; AID 1745845, 2022; note: potency is the fitted concentration of half-maximal effect; % is set by controls: 0 for no effect and ±100 for the full control effect; nearly all actives have a fitted effect of over 55% in size
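qHTS (up to 57 uM final) was run with 24 h compound exposure of reporter cells at 37 °C. Each well was multiplexed: SteadyGlo luminescence measured ATXN2-luciferase expression after a fluorogenic Gly-Phe-AFC viability readout (25 uM final).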
a7 integrin act – qHTS for Activators of Integrin-Mediated Alleviation for Muscular Dystrophy; alpha7betagal myoblasts, beta-gal FDG fluorescence, 48 h; Potency, µM (highest dose often 38.3 µM), without a hit: top-dose activation, hits mostly activators; 350,000 compounds, 0.064% hits;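 note: potency is the fitted concentration of half-maximal effect; 100% = response of the positive control SU9516; nearly all actives have a fitted effect of over 60% in size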
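alpha7betagal+/- myoblasts (passage 13, 250/well) treated 48 h at 37C with compounds at 1:260 dilution of DMSO stock. Lysed, then beta-galactosidase activity read as FDG fluorescence (ex 480/em 540) after 30 min, with pre-read for autofluorescence.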
DRD3 agonist – qHTS of D3 Dopamine Receptor Agonist: qHTS; max activation, %; 410,000 compounds, 0.58% hits; D3R DiscoveRx beta-arrestin cells, luminescence, 90 min; in the data active = max activation above about 30%; note: 0% is about no effect
Target sequence (P35462 whole entry, looked up): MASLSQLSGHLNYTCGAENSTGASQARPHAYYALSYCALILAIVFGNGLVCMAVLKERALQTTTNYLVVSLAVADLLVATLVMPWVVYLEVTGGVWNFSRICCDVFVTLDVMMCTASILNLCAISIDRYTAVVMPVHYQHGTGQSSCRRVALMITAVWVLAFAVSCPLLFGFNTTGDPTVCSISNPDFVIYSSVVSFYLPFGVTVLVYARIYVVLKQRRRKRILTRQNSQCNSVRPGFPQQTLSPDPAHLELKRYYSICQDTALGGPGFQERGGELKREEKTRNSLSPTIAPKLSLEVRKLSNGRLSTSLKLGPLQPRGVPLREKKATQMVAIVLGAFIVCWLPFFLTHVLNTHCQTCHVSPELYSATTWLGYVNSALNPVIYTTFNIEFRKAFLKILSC
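Agonist mode: compounds and dopamine controls were applied to plated cells for 90 min at 37 degrees C after an overnight attachment at 1500 cells/well. Luminescent read-out followed 30 - 60 minutes at room temperature with DiscoveRx detection reagent.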
IL1B secr inh – qHTS for Inhibitors of Inflammasome Signaling: IL-1-beta AlphaLISA Primary Screen. activity change, % at 57.5 µM. 360,000 compounds, 4.7% hits. THP-1 LPS/ATP IL-1B secretion, AlphaLISA, 16 h; active compounds read low. AID 743279, 2014; in the data active = activity change below about -50%; inconclusive = mostly about -30% to -49%; note: % is set by controls: 0 for no effect and ±100 for the full control effect
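THP-1 cells pretreated 1 hr with compounds (up to 57.5 uM final), then stimulated with LPS (250 ng/mL final) plus ATP (1.25 mM final); secreted IL-1B measured by AlphaLISA after 16 hr, decreased signal indicating inhibition.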
DRD3 antagonist – qHTS of D3 Dopamine Receptor Antagonist: qHTS | D3R cells, DiscoveRx beta-arrestin luminescence, antagonist mode; active compounds read low | max response, negative = inhibition, % | 360,000 compounds, 2.5% hits | AID 652054, 2013; in the data active = max response below about -50%; inconclusive = no clear call, values can overlap the other calls; note: % is set by controls: 0 for no effect and ±100 for the full control effect
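Cells plated overnight at 1500 cells/well, then exposed to library compounds with dopamine controls for 90 minutes at 37 degrees C. DiscoveRx reagent added for 30–60 minutes at room temperature; luminescence read, quantitative HTS format.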
* = called active by the depositor; i = inactive; ? = inconclusive; nt = no result given; [ ] = another dose, or the depositor's remark. Unless noted, calls come from the whole dose curve; as a rule, active = well fitted curve in the direction sought with a large enough effect; inconclusive = small, poorly fitted or top-dose-only effect, or another doubt; inactive = no such curve, though single readings can be large; an effect the other way counts as inactive or inconclusive.

SMILES | S2 tox | ATXN2 expr inh | a7 integrin act | DRD3 agonist | IL1B secr inh | DRD3 antagonist
CCOc1cccc(-c2nn(-c3ccccc3)cc2/C=C(/C#N)C(=O)NCCCn2ccnc2)c1 | i | -35% | 2% | -9 | -99* | -17
COCCn1c(=S)[nH]c2cc(C(=O)NCc3ccccc3)ccc2c1=O | i | nt | -3% | -6 | 15 | -66*
CCN(CC)Cc1cc(Oc2ccc(O)c(CN(CC)CC)c2)ccc1O | i | -20% | nt | -15 | -72* | ?
CCN(CC)CC#CCC(O)(c1ccccc1)c1ccccc1 | i | -30% | -18% | -19 | ? | -79*
Cc1cc(C(=O)N2CCN(Cc3ccc4c(c3)OCO4)CC2)cs1 | i | -7% | 10%[7.66 µM] | -31 | 0 | -92*
CCN(CC)CCN1C(=O)c2oc3ccc(F)cc3c(=O)c2C1c1ccncc1 (stereo not given) | i | -13% | 25% | 1 | -2 | -5
Cc1cccc(CN2CCN(C(c3ccccc3)c3ccc(Cl)cc3)CC2)c1 (stereo not given) | i | -12% | nt | -93 | 20 | -107*
CC(C)(C)NC(=O)CN(CCN1CCOCC1)C(=O)CNS(=O)(=O)c1ccccc1 | i | 0% | ? | 17 | 3 | 1
Cc1cc(C)c(/C=C/c2onc(C)c2S(=O)(=O)N2CCC(C(=O)N3CCN(c4ccc(Cl)cc4)CC3)CC2)c(C)c1 | nt | nt | nt | 4 | nt | nt
CCN(CC)C(=O)c1sc(NC(=O)c2ccc(Br)o2)c(C(=O)OC)c1C | i | -9% | 5% | 0 | -11 | 29
CN(C)Cc1ccccc1C(O)(c1ccccc1)c1ccccc1 | i | -1% | -15% | -2 | -71* | 6
O=C1Nc2ccccc2C1=Nc1ccccc1-c1ccccc1 | ? | -4% | -1% | 1 | -70* | -3
COc1ccccc1NC(=O)CSc1nnc(CC(=O)Nc2ccccc2)n1C | i | 53% | -15% | -1 | -50* | 17
COc1ccccc1N1CCN(Cc2c[nH]c3ccccc23)CC1 | i | -31% | -39% | -24 | nt | -80*
CCCCCc1c(-c2ccc(Br)cc2)ncn1CCc1ccccc1OC | ? | -23% | nt | 19 | -83* | 0
Cc1nn(S(=O)(=O)c2ccccc2)c(C)c1Sc1ccc([N+](=O)[O-])cc1 | i | -2% | -24% | -1 | 1 | -80*
COc1ccc(C(=O)NC(C)CCc2ccccc2)cc1 (stereo not given) | i | 11% | -5% | -6 | -1 | -11
CC(=O)c1ccc(C(=O)N2CCc3c([nH]c4ccccc34)C2c2cccc(C)n2)s1 (stereo not given) | i | 0% | 4% | -33 | -67* | -56*
COc1ccc(CCNc2nc(-c3cccnc3)nc3ccccc23)cc1OC | ? | ? | ? | 3 | ? | 16
CCN1CCC[C@H]1CNC(=O)c1cc(S(N)(=O)=O)ccc1OC | i | 14% | nt | nt | nt | nt
COc1ccccc1CNS(=O)(=O)c1cc(CN2C(=O)c3cccnc3C2=O)ccc1OC | i | nt | 11% | 1 | 10 | 16
CN1c2ccccc2C(=O)/C(=C\Nc2ncccn2)S1(=O)=O | i | -11% | -5% | -3 | -15 | -6
COC(=O)N/N=C/c1c(C)cc(C)cc1C | ? | 8% | -15% | 3 | -12 | 8
O=C(NC(=O)c1ccc(F)cc1)Nc1ccc(-c2cc(C(F)(F)F)nn2-c2ccccc2)cc1 | i | 6% | nt | -17 | nt | nt
COc1ccc(S(=O)(=O)N(C)C[C@H]2Oc3ccc(NC(=O)Cn4cnnn4)cc3C(=O)N([C@H](C)CO)C[C@@H]2C)cc1 | i | 11% | 16% | -1 | -14 | 0
SMILES | S2 tox | ATXN2 expr inh | a7 integrin act | DRD3 agonist | IL1B secr inh | DRD3 antagonist
CCN1CCN(c2ccc(NC(=O)COc3ccccc3Cl)cc2)CC1 | i | -1% | 13% | 2 | -17 | -64*
O=C(CN1C(=O)CSc2cc(S(=O)(=O)N3CCCCCC3)ccc21)NCCc1ccccc1 | i | 8% | 0% | -15 | -62* | -21
Cc1ccc(-c2cc(NC=O)c3ncc(-c4cnn(C)c4)n3c2)cc1 | ? | ? | nt | 4 | -51* | -2
CCOCCc1nnc(N)s1 | i | -4% | 6% | 12 | -3 | -24
Cc1ccc(Nc2cc(C)nc(-c3ccccc3)n2)cc1 | i | 16% | 1% | -3 | -98* | -20
CCCCCC(=O)N1C[C@H](O)[C@@H](n2cc(C3CC3)nn2)C[C@@H]1c1ccc(OC)cc1 | i | 10% | 16% | -3 | -23 | -16
Cc1ccc(S(=O)(=O)CCC(=O)OCC(=O)N2CC(=O)Nc3ccccc32)cc1 | i | -8% | -26% | -9 | -8 | -24
O=C(CN1CCN(Cc2ccccc2F)C1=O)NC1CCCC1 | i | nt | -11% | -11 | 29 | -13
CC[C@H](CO)Nc1nc(Nc2cccc(Cl)c2)c2ncn(C(C)C)c2n1 | 16µM* | ? | -33% | 4 | -99* | -6
COc1cc(COCC(O)CN2CCc3ccccc3C2)cc(OC)c1OC (stereo not given) | i | -10% | -31% | -10 | 7 | -85*
O=C(N/N=C/C(Cl)=C/c1ccccc1)c1ccccn1 | i | 63% | -44% | 1 | -57* | 6
CCc1cc2ccc(C)c(C)c2nc1SCC(=O)Nc1cc(C)on1 | i | -25% | -1% | -14 | -7 | 0
CCN(CC)C(=O)CSc1nc2ccc(NC(=O)CSc3nccn3C)cc2s1 | ? | 8% | -18% | 1 | -53* | 10
O=C(C1=C[C@@H](c2csc3ccccc23)C[C@@H](OCc2ccc(CO)cc2)O1)N1CCN(Cc2ccccc2)CC1 | ? | ? | -4% | -7 | -60* | -53*
COc1ccccc1OCCCCn1c(C2CC(=O)N(c3ccccc3Cl)C2)nc2ccccc21 (stereo not given) | i | -5% | nt | -7 | nt | nt
CCOCCCNC(=S)Nc1ccc2nc3n(c(=O)c2c1)CCCCC3 | i | 1% | -20% | -17 | -64* | 0
COc1ccc2cc3cc(C(=O)NCc4ccccc4OC)oc3nc2c1 | i | -8% | nt | -12 | nt | nt
C=CC[C@H](CC(=O)N(CCO)Cc1ccccc1)C(=O)N[C@H](COC(=O)[C@@H](CC=C)Cc1ccc(F)cc1)Cc1c[nH]c2ccccc12 | ? | ? | -38% | 3 | -56* | 63
COc1ccc(CN(C)C(=O)C(Cc2ccccc2)NC(=O)c2ccccc2)cc1F (stereo not given) | ? | -12% | 18% | 2 | -12 | 23

Bioassay records deposited in PubChem by National Center for Advancing Translational Sciences (NCATS).
